# Test results from ChEMBL document CHEMBL1157539, “Thousands of chemical starting points for antimalarial lead identification” (Nature, 2010).
# System: Plasmodium falciparum
# Assay: GSK_TCMDC: Inhibition of Plasmodium falciparum Dd2 in whole red blood cells, using parasite LDH activity as an index of growth. Test compounds present at 2uM
# Type: functional
row,Structure (SMILES),Inhibition [%]
1,COc1ccc(Nc2ncc3c(-c4ccc(NC(=O)c5cccc(C(F)(F)F)c5)cc4)c[nH]c3n2)cc1OC,30
2,CC(C)C1C(O)=C(c2ccc3ccccc3c2)C(=O)N1Cc1ccsc1 (stereo unspecified),82
3,Cc1nc(C)c(-c2ccc(C(=O)c3ccc(Cl)cc3)cc2)c(O)c1Br,95
4,Cc1cccc(C(=O)Nc2ccnc(N3CCC(N(C)Cc4cccc(C#N)c4)CC3)c2)c1.O=C(O)C(F)(F)F,52
5,CC(C)C(=O)NC(c1ccc(N(C)C)cc1)c1cc(Cl)c2cccnc2c1O (stereo unspecified),64
6,COc1cc(CNc2ccc(N3CCCC3)cc2)cc(Cl)c1OC,94
7,Clc1ccc(-c2ccc(C=NNc3nc(=Nc4ccccc4)[nH]c(=Nc4ccccc4)[nH]3)o2)cc1Cl,75
8,COc1ccc(N2CCN(CCCCNC(=O)c3ccc(NC(=O)c4cc(C(F)(F)F)cc(C(F)(F)F)c4)cc3)CC2)cc1OC,100
9,COc1cc(-c2[nH]c(-c3ccc(OCCN(C)C)cc3)cc2-c2ccncc2)ccc1Cl.Cl,33
10,CCOC(=O)c1c(CCc2ccc(C(F)(F)F)cc2)nc2c(c1-c1ccc(C(=O)N[C@@H](C)c3ccncc3)cc1)C(=O)N1CCC[C@@H]21,68
11,CCN(CC)CCN(Cc1ccc(-c2ccc(C(F)(F)F)cc2)cc1)C(=O)Cn1c(CCc2cccc(F)c2F)nc(=O)c2ccc(F)cc21.O=C(O)C(O)C(O)C(=O)O,41
12,O=C(Nc1cccc(-c2ccc(-c3nc4cc(F)ccc4[nH]3)s2)c1)c1cccnc1,72
13,O=C(/C=C/c1ccc(Cl)c(Cl)c1)NCCCCCN1CCC(NC(=O)c2cc(Cl)ccc2F)CC1,32
14,NC(=O)C1CCN(Cc2cccc(-c3cccc(-c4nc5cc(C(F)(F)F)ccc5[nH]4)c3)c2)CC1.O=C(O)C(F)(F)F,100
15,COc1ccc2cc(-c3nc(-c4c(Cl)cccc4Cl)[nH]c3-c3ccnc(NCCC4CCCN4C)c3)ccc2c1.O=C(O)C(F)(F)F (stereo unspecified),82
16,O=[N+]([O-])c1cccc(-c2ccc(C=NNc3cc(N4CCCC4)nc(N4CCCC4)n3)o2)c1,67
17,CC(C)(CNCc1cc(Cl)cc(Cl)c1)c1nc(-c2ccnc(N)n2)c(-c2ccc(Cl)c(O)c2)[nH]1.Cl,2
18,O=C(Nc1ccc(Cl)c(Cl)c1)Nc1cc(C(F)(F)F)ccc1Cl,85
19,O=C(Cc1ccccc1)NC(c1ccccc1)c1ccc2cccnc2c1O (stereo unspecified),61
20,COc1cc(C(=O)N2N=C(c3c(-c4ccccc4)c4cc(Br)ccc4[nH]c3=O)CC2c2cccc([N+](=O)[O-])c2)cc(OC)c1OC (stereo unspecified),95
21,OC(CNCc1ccccc1OCc1ccccc1)c1cc(C(F)(F)F)cc(C(F)(F)F)c1 (stereo unspecified),99
22,c1ccc(CN2CCN(c3cc(-c4cncc(-c5ccccc5)c4)nc(-c4ccccc4)n3)CC2)cc1,12
23,CCOc1ccccc1C(=O)N1CCc2cc3nccc(N4CCN5CCC[C@H]5C4)c3cc21,58
24,O=C(NCCc1ccc(F)cc1)c1ccc(N2CCN(c3ccncc3)CC2)nc1.O=C(O)C(F)(F)F,3
25,CCN(CC)/C(=N/C(=N)Nc1ccc(C)cc1)NCCCCCCN/C(=N\C(=N)Nc1ccc(C)cc1)N(CC)CC,98
26,COc1c(O)cc2oc(-c3ccc(O)cc3)cc(=O)c2c1O [HISPIDULIN],0
